# Data: PubChem BioAssay AID540358 (NMMLSC, 2011)
# Values joined by “and” are separate entries in the source; they are usually repeats but may differ in a detail not shown here. Equal values may be shown once. About 260 (24%) of roughly 1,100 compounds were called active. A selection follows. A number with no mark means an inactive call.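 How the source made its calls: active means surface receptor percent response at or below 58%, roughly 3 SD from nonfluorescent compounds; inactive means the rest.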
# Molecular target: Beta-2 adrenergic receptor (Homo sapiens) (UniProt P07550)
# Assay: beta2AR agonists via receptor internalization, confirmation, cell-based, FAP fluorogen, flow cytometry, single point, cherry pick 1 (AID 540358)
# Details: Am2.2-beta2AR cells, at 10 µM, hits give low values
# Beta-2 adrenergic receptor (Homo sapiens), sequence (P07550 whole entry, looked up): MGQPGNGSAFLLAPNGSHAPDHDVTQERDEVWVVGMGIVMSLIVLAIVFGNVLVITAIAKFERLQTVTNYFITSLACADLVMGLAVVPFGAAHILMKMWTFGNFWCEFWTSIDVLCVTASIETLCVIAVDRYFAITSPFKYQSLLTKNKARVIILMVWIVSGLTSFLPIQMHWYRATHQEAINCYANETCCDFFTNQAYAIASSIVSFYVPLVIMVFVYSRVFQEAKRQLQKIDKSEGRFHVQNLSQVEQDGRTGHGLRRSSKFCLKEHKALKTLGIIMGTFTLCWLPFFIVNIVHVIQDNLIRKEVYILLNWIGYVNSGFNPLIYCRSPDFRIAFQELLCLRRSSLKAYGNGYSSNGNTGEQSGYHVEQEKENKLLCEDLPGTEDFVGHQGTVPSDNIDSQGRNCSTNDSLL
row,SMILES,percent response (surface receptor)
1,N#Cc1cccc(NC(=O)COC(=O)c2ccccc2C(=O)c2ccc(Cl)c([N+](=O)[O-])c2)c1,85.9%
2,O=C(C1CCN(c2nnc(-n3cccc3)s2)CC1)N1CCc2ccccc2C1,146%
3,CCOc1ccccc1NC(=O)COc1ccc(S(=O)(=O)N2CCCC2)cc1,128%
4,CC(=O)c1ccc(NC(=O)c2ccc3c(Cl)c4c(nc3c2)CCCC4)cc1,66.5%
5,Cc1ccc(Sc2cc(N3CCOCC3)nc(-c3ccccc3)n2)cc1,22.9% (active)
6,COc1ccc(S(=O)(=O)N2CCCC(C(=O)Nc3ccc(NC(=O)c4ccccn4)cc3)C2)cc1 (stereo unspecified),44.1% (active)
7,Cc1ccc(OCC(=O)Nc2ccc(-c3nc4ncccc4o3)cc2)cc1,38.8% (active) and 23.3% (active)
8,O=C1C(=O)N(CC2COc3ccccc3O2)c2ccccc21 (stereo unspecified),95.3%
9,Oc1ccc(N=Cc2sc3ccccc3c2Cl)cc1,101%
10,C=CCNC(=S)N/N=C/c1ccc(C)s1,110%
11,COc1ccc2c(c1OC)C(=O)OC2Nc1nc(-c2ccccc2)cs1 (stereo unspecified),99.6%
12,CCN1CCC2(CC1)N=C(c1ccc(F)cc1)C(=S)N2C(=O)c1ccc(C)cc1,92.8%
13,COc1ccc(C(CCNCc2ccccc2F)c2ccc(F)cc2)cc1 (stereo unspecified),109%
14,Cc1cc(S(=O)(=O)N2CCOCC2)ccc1OCC(=O)Nc1cccc(C(F)(F)F)c1,99%
15,CC(=O)c1cccc(NC(=O)COc2ccc(S(=O)(=O)N3CCOCC3)cc2)c1,120%
16,CCCCCCCCCCOC(=O)Cn1c(COc2ccc(C)cc2)[n+](C)c2ccccc21,108%
17,CCOC(=O)c1ccc(NC(=O)Cn2nnc(-c3ccc(C)cc3)n2)cc1,12.3% (active) and 4.86% (active)
18,COc1ccc(-n2nc3c(N4CCC(C(=O)NCc5ccccc5)CC4)nnc(C)c3c2C)cc1,152%

row,SMILES,percent response (surface receptor)
1,O=C(Nc1ccc2c(c1)OCCO2)C(c1ccc(F)cc1)N1CCCCC1 (stereo unspecified),112%
2,CC(=O)Nc1ccc(CN2CCC(Oc3ccc(C(=O)N4CCCC4)cc3)CC2)cc1,104%
3,CC(=O)Nc1ccc(Nc2c3ccccc3nc3ccccc23)cc1,80.8%
4,CCOc1ccccc1N1C(=O)CC(Sc2nccc(C)n2)C1=O (stereo unspecified),106%
5,O=S(=O)(Nc1ccc2[nH]ncc2c1)c1ccccc1Cl,89.6%
6,COc1ccc(OC)c(NC(=O)c2sc3nc(C)cc(C)c3c2N)c1,34.7% (active)
7,CCOc1ccc(NC(=O)COc2ccc(S(=O)(=O)N3CCCC3)cc2)cc1,104%
8,COc1ccc(OC)c(S(=O)(=O)N(C)CC(=O)N2CCN(c3ccccc3)CC2)c1,88.9% and 123%
9,COc1cc(C#Cc2ccc3cc(CCCO)oc(=O)c3c2)cc(OC)c1,68.2%
10,Cc1ccc(Cl)cc1NC(=O)CN1CCN(S(=O)(=O)N2CCOCC2)CC1,93.5%
11,COc1ccc(-c2ccnc(SCC(=O)N3CCOCC3)n2)cc1,104%
12,O=C(NCCCn1ccnc1)C1CCCN(S(=O)(=O)c2cc(Cl)ccc2Cl)C1 (stereo unspecified),17.8% (active)
13,CCCOc1ccc(C(=O)C(CCC(CNCC)C(=O)c2ccc(OCCC)cc2)CNCC)cc1 (stereo unspecified),61%
14,CC(CCc1ccccc1)NCC(O)c1cccc([N+](=O)[O-])c1 (stereo unspecified),119%
15,CSc1ccc(CNC(=O)c2ccc(NC(=O)C3=CSCCO3)cc2)cc1,17.5% (active)
16,CSc1ccc(CCNC(=O)C2CCN(c3nnc(-n4cccc4)s3)CC2)cc1,60.9%
17,CCCN(CCc1ccccc1)C1CCc2c(O)cccc2C1 (stereo unspecified),111%
18,OC(CNCc1ccc(Cl)c(Cl)c1)c1ccccc1 (stereo unspecified),110%
